Measurements published in PubChem BioAssay (NCATS).
Where “and” joins values, the source holds several entries; their conditions need not be identical. Equal values may be shown once. A number with no mark means an inactive call. Records with an inconclusive call do not appear. Where a call stands in place of a potency, no number is given. Calls of active or inactive are those of the source. Unless noted, calls come from the whole dose curve; as a rule, active = well fitted curve in the direction sought with a large enough effect; inconclusive = small, poorly fitted or top-dose-only effect, or another doubt; inactive = no such curve, though single readings can be large; an effect the other way counts as inactive or inconclusive.

Columns and labels:
[1] = qHTS assay for small molecule disruptors of the mitochondrial membrane potential - 1 hr assay (AID 651754; calls by dose curve; note: nearly all actives have a fitted effect of over 35% in size)
Method in brief: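 Loss of mitochondrial potential shifts the cationic dye from red mitochondrial aggregates to green cytoplasmic monomers. Cells (HepG2) are treated with compound for 1 hr before a 30 min dye incubation at 37C.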

[2] = qHTS assay for small molecule disruptors of the mitochondrial membrane potential - 5 hr assay (AID 651755; calls by dose curve; note: nearly all actives have a fitted effect of over 40% in size)
Method in brief: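 Read-out: ratiometric Mito-MPS fluorescence, green monomer (ex 490/em 535) vs red mitochondrial aggregate (ex 540/em 590). HepG2 cells treated 5 hr at 37C before 30 min dye loading.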

[3] = molecular target: Tumor necrosis factor (Homo sapiens) (UniProt P01375); assay: qHTS assay to identify small molecules that stimulate Tumor Necrosis Factor-alpha (TNF-alpha) secretion (AID 651757; active = well fitted curve in the direction sought with a large enough effect in the signal ratio; the % refers to the signal ratio)
Method in brief: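 Human monocytic THP-1 cells are plated, treated with compound and held at 37 C for 17 hrs. Labeled anti-TNF-alpha antibody mixture is then added; after 3 hr at room temperature, TR-FRET signal reports secreted TNF-alpha.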

[4] = qHTS assay for environmental chemicals that activate the Aryl hydrocarbon Receptor (AhR) signaling pathway (AID 651777); conditions: 1A2-DRE human hepatoma cells, luciferase, 24 h; activation: stronger effect = higher value; note: nearly all actives have a fitted effect of over 15% in size; note: potency is the fitted concentration of half-maximal effect
Method in brief: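 Measured luciferase activity, read 30 min after One-Glo addition at room temperature, from human hepatoma cells bearing a dioxin response element–CYP1A2 promoter reporter and exposed to compound for 24 hr at 37 C.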

[5] = molecular target: Peroxisome proliferator-activated receptor alpha (Homo sapiens) (UniProt Q07869); assay: qHTS assay for small molecule agonists of the peroxisome proliferator-activated receptor alpha (PPARalpha) signaling pathway (AID 651778); conditions: PathHunter PPARalpha complementation, chemiluminescence, 6 h; stronger effect = higher value
Method in brief: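 Enzyme-fragment complementation assay in which ligand-bound PPARalpha translocates and forms an active enzyme that generates chemiluminescence. Cells were plated overnight, exposed to compound for 6 hr at 37 C, and then given detection reagent for 60 min at room temperature.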

[6] = molecular target: Nuclear receptor ROR-gamma (Homo sapiens) (UniProt P51449); assay: qHTS assay for small molecule antagonists of the retinoid-related orphan receptor gamma (ROR-gamma) signaling pathway (AID 651802);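 note: CHO cells with doxycycline-induced ROR-gamma expression; series mostly up to about 92 µM; nearly all actives have a fitted effect of over 60% in size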
Method in brief: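 Steps: cells dispensed; compound or DMSO transferred by pin tool; doxycycline added to induce the ROR response element-driven luciferase; plates held 16hr at 37C; ONE-Glo added and luminescence measured.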

[7] = qHTS assay for small molecule antagonists of the retinoid-related orphan receptor gamma (ROR-gamma) signaling pathway - cell viability counter screen (AID 720652; active = well fitted curve in the direction sought with a large enough effect in the repeat runs; an effect the other way counts as inactive or inconclusive;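 note: CHO reporter cells with doxycycline-induced ROR-gamma expression; series mostly up to about 92 µM; compound exposure lasted 16 hr before ATP read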)
Method in brief: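 Steps: seed CHO cells bearing TET-inducible ROR and ROR response element-luciferase; rest 5 hr at 37 C; add compound, then doxycycline; incubate 16 hr; add CellTiter-Glo and read luminescence as ATP-based viability.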

[8] = qHTS assay for small molecule agonists of the antioxidant response element (ARE) signaling pathway measured by Nrf2-dependant transcriptional activity - cell viability counter screen (AID 720653; active = well fitted curve in the direction sought with a large enough effect in the repeat runs; an effect the other way counts as inactive or inconclusive); conditions: ARE-bla HepG2 viability, CellTiter-Glo ATP luminescence, 16 h; stronger effect = lower value
Method in brief: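 ARE-bla HepG2 cells treated with compounds for 16 h at 37C; this counter screen measures viability as intracellular ATP by CellTiter-Glo luminescence after 30 min at room temperature.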

[9] = qHTS assay for small molecule agonists of the antioxidant response element (ARE) signaling pathway measured by Nrf2-dependant transcriptional activity (AID 720636; active = well fitted curve in the direction sought with a large enough effect in the repeat runs; an effect the other way counts as inactive or inconclusive;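 note: HepG2 cells with an ARE-driven luciferase reporter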)
Method in brief: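 In HepG2 cells engineered with an Nrf2-responsive luciferase gene, ARE induction was quantified as luminescence after 16 hr compound treatment at 37 C.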

[10] = qHTS assay to identify small molecules that stimulate interleukin-8 (IL-8) secretion (AID 651758; active = well fitted activation curve with a large enough effect in the signal ratio; the % refers to the signal ratio)
Method in brief: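 Compounds are added to THP-1 cells (2000 per well) and left 16 hrs at 37 C. A labeled anti-IL-8 antibody pair is then added, and IL-8 secretion is measured by time-resolved FRET after 1-3 hrs at room temperature.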

Chain of Tumor necrosis factor (Homo sapiens) (P01375 whole entry, looked up): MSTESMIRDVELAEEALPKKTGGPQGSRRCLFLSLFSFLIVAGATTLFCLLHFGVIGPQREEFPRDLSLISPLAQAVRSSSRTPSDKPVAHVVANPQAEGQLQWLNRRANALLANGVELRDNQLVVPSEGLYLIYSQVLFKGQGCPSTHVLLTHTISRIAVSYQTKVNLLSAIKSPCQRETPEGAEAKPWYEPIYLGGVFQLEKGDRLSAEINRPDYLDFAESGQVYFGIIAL
Chain of Nuclear receptor ROR-gamma (Homo sapiens) (P51449 whole entry, looked up): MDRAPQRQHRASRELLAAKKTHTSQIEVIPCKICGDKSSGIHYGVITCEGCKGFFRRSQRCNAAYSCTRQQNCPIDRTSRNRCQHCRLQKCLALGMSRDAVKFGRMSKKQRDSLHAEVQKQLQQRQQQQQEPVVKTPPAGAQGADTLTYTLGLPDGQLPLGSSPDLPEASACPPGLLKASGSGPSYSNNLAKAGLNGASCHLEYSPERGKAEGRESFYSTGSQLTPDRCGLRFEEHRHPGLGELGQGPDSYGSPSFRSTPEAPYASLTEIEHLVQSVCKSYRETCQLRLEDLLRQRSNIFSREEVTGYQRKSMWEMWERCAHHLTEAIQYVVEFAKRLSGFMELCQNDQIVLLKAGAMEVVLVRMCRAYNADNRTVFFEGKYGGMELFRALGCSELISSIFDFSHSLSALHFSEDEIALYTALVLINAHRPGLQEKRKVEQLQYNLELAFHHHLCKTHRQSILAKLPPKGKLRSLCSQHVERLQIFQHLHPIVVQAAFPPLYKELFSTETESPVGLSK
Chain of Peroxisome proliferator-activated receptor alpha (Homo sapiens) (Q07869 whole entry, looked up, the tested form may be a part): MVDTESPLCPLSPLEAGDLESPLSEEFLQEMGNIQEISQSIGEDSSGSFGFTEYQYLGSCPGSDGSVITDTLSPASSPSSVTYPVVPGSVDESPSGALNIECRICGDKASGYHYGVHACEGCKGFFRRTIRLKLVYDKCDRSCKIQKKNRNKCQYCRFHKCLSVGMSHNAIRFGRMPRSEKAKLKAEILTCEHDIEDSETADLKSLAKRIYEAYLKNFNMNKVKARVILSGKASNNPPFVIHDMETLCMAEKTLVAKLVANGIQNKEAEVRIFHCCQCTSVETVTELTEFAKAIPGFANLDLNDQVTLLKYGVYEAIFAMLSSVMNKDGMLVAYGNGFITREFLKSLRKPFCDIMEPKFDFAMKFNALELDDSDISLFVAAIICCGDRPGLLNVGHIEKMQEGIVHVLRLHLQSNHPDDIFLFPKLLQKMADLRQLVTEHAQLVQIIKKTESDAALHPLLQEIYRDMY

| Structure (SMILES) | Potency [1] | Potency [2] | Potency [3] | activation [4] | max response [5] | Potency [6] | Potency [7] | max response [8] | outcome [9] | Potency [4] | Potency [10] |
| --- | --- | --- | --- | --- | --- | --- | --- | --- | --- | --- | --- |
| O=C(Cl)c1c(Cl)cccc1Cl | inactive | inactive | inactive | -1.9% | -3.46% | inactive | inactive | 10.8% |  |  |  |
| S=C([S-])NCCNC(=S)[S-].[Zn+2] | inactive | inactive | inactive | 0.897% and 8.85% and 0.332% | -15.1% and -9.87% and -6.7% |  | inactive | -3.47% and -31.7% and -9.84% |  |  |  |
| CC(=O)c1ccc([N+](=O)[O-])cc1 | inactive | inactive | inactive | 0.202% | -2.88% |  | inactive | 19% | inactive |  |  |
| C=CCCCCCCC=C | inactive | inactive | inactive | 0.475% | 4.13% | inactive | inactive | 5.83% |  |  |  |
| O=[N+]([O-])c1ccc(Cl)cc1Cl | inactive | inactive | inactive | -1.71% | -1.04% |  |  | -19.5% | inactive |  |  |
| Cc1nc2ccc(Cl)cc2[nH]1 | inactive | inactive | inactive | 3.58% | -1.28% |  | inactive | -4.37% | inactive |  |  |
| Cc1cc(C)cc(O)c1 | inactive | inactive | inactive | -0.55% | -2.86% | inactive | inactive | -0.981% |  |  |  |
| N#CCc1ccccc1[N+](=O)[O-] | inactive | inactive | inactive | 4.16% | -3.4% |  |  | 3.79% | inactive |  |  |
| O=[N+]([O-])c1c(Cl)cc(Cl)cc1Cl | inactive | inactive | inactive | 0.0842% | 0.895% | inactive |  | -2.01% | inactive |  |  |
| CC(C=O)Cc1ccc(C(C)(C)C)cc1 (configuration not stated) | inactive | inactive | inactive | 0.301% and -1.84% | -2% and -1.24% |  | inactive | -4.71% and -17.8% | inactive |  |  |
| ClCCl | inactive | inactive | inactive | 0.008% | -6.14% | inactive | inactive | 8.53% |  |  |  |
| FB(F)F | inactive | inactive | inactive | -0.371% | -1.82% |  | inactive | 3.97% | inactive |  |  |
| C=C(C)C(=O)OCC(C)C | inactive | inactive | inactive | -0.68% | -4.6% | inactive | inactive | -3.35% |  |  |  |
| NC(N)=S | inactive | inactive | inactive | 0.321% | -4.91% |  |  | -0.0983% | inactive |  |  |
| CC/C=C/C#N | inactive | inactive | inactive | -1.16% | 9.19% |  |  | 1.63% | inactive |  |  |
| O=[N+]([O-])c1ccc(NCCO)c(OCCO)c1 | inactive | inactive | inactive | 0.85% | -4.01% |  | inactive | 6.98% | inactive |  |  |
| CC(=O)c1cccc([N+](=O)[O-])c1 | inactive | inactive | inactive | 1.48% | 0.67% |  | inactive | 17.8% | inactive |  |  |
| CCCCOCCOCCOCCCC | inactive | inactive | inactive | -0.359% | -5.07% |  | inactive | 10.5% | inactive |  |  |
| Cc1c(C(=O)O)cccc1[N+](=O)[O-] | inactive | inactive | inactive | 1.63% | -0.685% | inactive | inactive | 17.9% |  |  |  |
| CC(C)CCOC(=O)/C=C/c1ccccc1 | inactive | inactive | inactive | 0.411% | 0.372% | inactive |  | 5.13% |  |  |  |
| CCCCCCC(=O)O | inactive | inactive | inactive | 0.903% | 14.5% |  | inactive | -2.08% | inactive |  |  |
| FC(F)(F)c1ccccc1Cl | inactive | inactive | inactive | -0.14% | -1.82% |  | inactive | -5.26% | inactive |  |  |
| O=C(O)c1ccccc1[N+](=O)[O-] | inactive | inactive | inactive | -1.41% | -2.24% | inactive | inactive | -13.2% |  |  |  |
| CC(=O)Nc1cccc(N)c1 | inactive | inactive | inactive | -0.0665% | -7.63% | inactive |  | 1.46% |  |  |  |
| CCCCC(CC)COC(=O)CCCCC(=O)OCC(CC)CCCC (configuration not stated) | inactive | inactive | inactive | -0.729% and -3.02% | -4.18% and -1.05% |  | inactive | 11.7% and -4.79% | inactive |  |  |

| Structure (SMILES) | Potency [1] | Potency [2] | Potency [3] | activation [4] | max response [5] | Potency [6] | Potency [7] | max response [8] | outcome [9] | Potency [4] | Potency [10] |
| --- | --- | --- | --- | --- | --- | --- | --- | --- | --- | --- | --- |
| CNC(=O)N(c1ccccc1)c1ccccc1 | inactive | inactive | inactive | -0.495% | -2.12% |  | inactive | -11.7% | inactive |  |  |
| CCCCC(C=O)CC (configuration not stated) | inactive | inactive | inactive | 0.316% | -5.44% | inactive | inactive | 4.13% |  |  |  |
| NCCCCCCN | inactive | inactive | inactive | 0.0666% | -4.8% | inactive | inactive | -0.206% |  |  |  |
| Cc1c(N)cccc1[N+](=O)[O-] | inactive | inactive | inactive | -0.541% | -5.39% |  | inactive | 12.6% | inactive |  |  |
| C/C=C(/C)C#N | inactive | inactive | inactive | 1.73% | -2.14% | inactive |  | -5.17% | inactive |  |  |
| Cc1ccc2oc(=O)ccc2c1 | inactive | inactive | inactive | 8.69% and -0.308% | 7.89% and -0.114% |  | inactive | -9.69% and -6.43% |  |  |  |
| CCc1ccccc1 | inactive | inactive | inactive | 3.73% | -3.6% |  | inactive | -7.67% | inactive |  |  |
| Cc1ccc(C#N)cc1 | inactive | inactive | inactive | 2.83% | 0.216% | inactive | inactive | 4.38% |  |  |  |
| FC(F)(F)c1cccc(Cl)c1 | inactive | inactive | inactive | -0.497% | -9.21% | inactive | inactive | -9.33% |  |  |  |
| C(=C/c1ccccc1)/c1ccccc1 | inactive | inactive | inactive | 1.55% | 5.49% | inactive | inactive | 5.32% |  |  |  |
| c1ccc2n[nH]nc2c1 | inactive | inactive | inactive | 0.556% | -6.33% |  | inactive | 3.37% | inactive |  |  |
| O=[N+]([O-])c1ccc(CCO)cc1 | inactive | inactive | inactive | 0.416% | -1.57% | inactive | inactive | -24.2% |  |  |  |
| Nc1nc(-c2ccccc2)cs1 | inactive | inactive | inactive |  | 22.8% |  |  | 4.04% |  | 35.5 µM (active) |  |
| Cc1cc(C)c(N)cc1C | inactive | inactive |  | 1.62% | -4.75% |  | inactive | 7.8% | inactive |  | inactive |
| c1ccsc1 | inactive | inactive |  | -0.706% | -6.32% | inactive | inactive | 9% | inactive |  | inactive |
| COc1cccc(N)c1 | inactive | inactive | inactive |  | -3.67% | inactive | inactive | 10.6% | inactive |  |  |
| CCCCC(CC)CNCC(CC)CCCC (configuration not stated) | inactive | inactive | inactive |  | -0.499% |  | inactive | 3.58% | inactive |  |  |
| O=[N+]([O-])c1cc(C(F)(F)F)ccc1Cl | inactive | inactive |  | 1.14% | 0.399% | inactive | inactive | -6.2% |  |  |  |
| NC(=O)/N=N/C(N)=O | inactive | inactive |  | -0.307% | -8.1% | inactive |  | 19.2% | inactive |  | inactive |
| CC(=O)OC(C)=O | inactive | inactive |  | 1.76% | -5.07% | inactive | inactive | 5.05% | inactive |  |  |
| C=C(C)C(=O)OCCCCCCCCCC | inactive | inactive |  | -0.81% | -0.186% | inactive | inactive | -0.733% | inactive |  | inactive |
| CC(=O)CCc1ccccc1 | inactive | inactive | inactive |  | 0.48% |  | inactive | 0.255% | inactive |  |  |
| CCCCC(=O)N(C)C | inactive | inactive |  | 1.62% | -3.71% | inactive | inactive | -1.17% |  |  |  |
| NC(=O)c1cccc([N+](=O)[O-])c1 | inactive | inactive |  | 0.373% | 2.42% | inactive | inactive | -9.57% |  |  |  |
| CC(C)N=C=NC(C)C | inactive | inactive |  | -2.05% | -2.65% |  | inactive | -1% | inactive |  | inactive |
